{"source": "PubChem BioAssay AID1508600", "about": "(Functional Genomics Laboratory (NCATS/FGL), 2020)", "note": "The whole screen tested about 53,000 sequences, of which about 3,700 (7%) were called active. This excerpt belongs to a sample that is enriched for actives. Unmarked numbers belong to inactive results.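 Rule for the calls: active = gene knockdowns whose robust z-score for IL-1 alpha signal is at least 2 or at most -2, so actives lie on both sides; inactive = the rest.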", "data": [{"assay": "Components of the Cytosolic LPS Sensing Pathway: Gene Identification via Genome-wide siRNA Screen;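 note: robust z of the log signal after scaling to non-targeting control siRNA wells of the plate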", "settings": "RAW264.7 macrophages, IL-1a HTRF, actives lie on both sides, screened at 100 nM (by protocol), cells primed 5 h with Pam3CSK4 first", "summary_of_the_method": "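Cells (RAW264.7, 1×10^4 per well) were transfected with siRNA at 100 nM and cultured 48h at 37 degrees C. Pam3CSK4 was added for 5 hours; LipidA transfection followed for 24 hour. IL-1a was then measured by HTRF.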", "values": [{"sequence": "GGGCCUUCUGAUUUAAAAGTT against Slc43a3", "z-score": -1.01}, {"sequence": "GGUGAAAUCCAGGAGUUUUTT against Rnd3", "z-score": "2.02 (active)"}, {"sequence": "GGGUUCACAUGGCAUAGUCTT against Zfp1", "z-score": -0.0137}, {"sequence": "GGGCAACGAGCUGUUCAAATT against Unc45a", "z-score": 1.71}, {"sequence": "CCACUUGUAGACUUGAUUUTT against Jag1", "z-score": 0.618}, {"sequence": "GCUAAAUUUCCCAUAGGAATT against Pmch", "z-score": 0.822}, {"sequence": "GGACCUUGAGAUAUCUUUUTT against D130020L05Rik", "z-score": -0.361}, {"sequence": "GCUGGUCUUUCAAGUCAAGTT against Stat5b", "z-score": "2.62 (active)"}, {"sequence": "CCAAAACGGAAUCCUAAUATT against Nyap2", "z-score": -1.34}, {"sequence": "CAUUUACAUUCUUAUUACCTT against Olfr473", "z-score": -1.43}, {"sequence": "CCCGAGACCAUUAAUGAUUTT against Snx3", "z-score": -0.306}, {"sequence": "GGAAAUGAGUGAAGAUGAATT against Cdk11b", "z-score": -0.186}, {"sequence": "GGUUGUGAGUGAGAACACUTT against Prss35", "z-score": 0.738}, {"sequence": "GCCGAGAUGGUCAUAAGCUTT against Rbbp5", "z-score": 1.99}, {"sequence": "GGAUUAUGGUACCAAGCGCTT against Umps", "z-score": 1.21}, {"sequence": "CCAGUUUUCGACACAAUUCTT against Cma1", "z-score": 0.645}, {"sequence": "GCAGAUCCGAGACAAGUAUTT against Cplx2", "z-score": -1.91}, {"sequence": "GGAGAAACGAAAAGACUCUTT against Brpf1", "z-score": "-2.25 (active)"}, {"sequence": "GGUUCGAGUCUCUUACUCUTT against Pou4f3", "z-score": -0.574}, {"sequence": "GCUGCUCGUUAAAGCCGGATT against Ankrd6", "z-score": "2.92 (active)"}, {"sequence": "CCUUCCUACCGGAGAAUGATT against Capn6", "z-score": -0.341}, {"sequence": "CCAAUGCAAGUGCUACAGUTT against Zfp277", "z-score": "-2.64 (active)"}, {"sequence": "CCCAAUUCCUUAACUAUUATT against Cd209a", "z-score": 1.02}, {"sequence": "CGGACUUGAGAGCAGAACCTT against Oit1", "z-score": "2.02 (active)"}, {"sequence": "CGCAAUGCUGGAUUAUUUATT against Ceacam2", "z-score": 0.628}, {"sequence": "GGACUUUGACCCGUACUAUTT against Scn8a", "z-score": 0.951}, {"sequence": "GGAUCUGAGUGCUCUACUGTT against Kctd20", "z-score": "2.08 (active)"}, {"sequence": "GCCAUGUGAUCGAAUCCAGTT against Clip2", "z-score": -0.0773}, {"sequence": "GGAAACACUUGAACAAAGATT against Tph2", "z-score": 0.518}, {"sequence": "GGGAAGAAGAAAAAGAUGATT against Peak1", "z-score": -0.506}]}]}
